UbGFP stabilizer: proteasome inhibitors stabilizing ubiquitin-GFP reporter; 67,000 tested, under 10 active; Potency, µM (highest dose often 45.9 µM), actives largely listed as activators; Ubiquitin-GFP reporter cells, proteasome inhibition, GFP fluorescence; response scale: untreated = 0%, 10 µM MG-132 = 100%; active means well fitted activation curve with a large enough effect, not every such curve was filed as active; inconclusive means small, poorly fitted or top-dose-only effect, or another doubt; inactive means no such curve, though single readings can be large or run the other way
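U2OS Ub(G76V)-GFP reporter; O/N plating, 0.5% FBS; cpd 46 uM–2.9 nM, 4 h, 37 °C; GFP+ cell count, 488/515 nm; norm. to basal vs 10 uM MG-132; CRC fit.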
p53ts 39C kill: kills p53ts cells at the nonpermissive temperature; H1299-p53A138V viability at 39C, ATP luminescence, 24 h; Potency, µM (titrated, usually from 46.1 µM), hits mostly cytotoxic; 130,000 compounds, 1.5% hits; further: nearly all actives have a fitted effect of over 55% in size
Peg3 imprint: induces erasure of genomic imprints in mouse ES cells; mouse ES Peg3-LacZ reporter, beta-gal luminescence, 40 h; Potency, µM (doses to about 60.7 µM), most hits filed as activators; 110,000 compounds, 0.02% hits
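Readout: BetaGlo luminescence (5 min, room temp) for LacZ from the normally silent maternal Peg3 allele in female Peg3LacZ-Neo ES cells. Cells 300/well, 40 h, 37C, 5% CO2. Data normalized per plate to negative controls.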
GFP derepression: epigenetic GFP locus derepression in mouse cells; mouse C127i GFP locus derepression, cytometry, 30 h; Potency, µM (doses to about 46.1 µM); 68,000 compounds, 0.09% hits; AID 597
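Read-out is the number of GFP-positive cells, scored as fluorescent objects 20 to 120 um wide, reflecting derepression of a silenced CMV-GFP reporter in murine C127i cells after 30 h compound exposure at 37 C.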
HBB splicing: modulators of hemoglobin beta chain splicing | HBB splicing reporter cell assay, activation; EGFP reporter with mutant IVS2-654 intron; response scale: normalised to 500 nM splice-correcting PNA | Potency, µM (highest dose often 46.1 µM), hits mostly activators | 65,000 compounds, 0.06% hits | AID 925
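HeLa cells stably expressing EGFP interrupted by mutant beta-globin intron 2 (IVS2-654), 500/well in 2% FCS. Treated with compound for 2 days at 37C. Splicing correction scored as total well GFP intensity (488 nm excitation, 500-520 nm emission); 500 nM antisense PNA served as control.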
p53ts 32C tox: kills p53ts cells at the permissive temperature; Potency, µM (doses to about 46.1 µM), hits mostly cytotoxic; H1299-p53A138V at 32C, ATP luminescence viability, 24 h; 130,000 compounds, 0.93% hits; further: nearly all actives have a fitted effect of over 55% in size
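H1299-p53 A138V cells (temperature-sensitive p53) exposed 24 h to up to 46 uM compound at 32C, where p53 is wild-type in conformation. Viability read as ATP luminescence and normalised to DMSO and 100 uM tamoxifen. AC50 fitted with the Hill equation.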
Numbers stand for hits; 0 = inactive; ? = inconclusive; - = no result given; [ ] = remark or other dose. In the library only some 1.6% were active in any assay of this set; here they are far more common. Unless noted, the call rests on the fitted dose curve; in most records, active means well fitted curve in the direction sought with a large enough effect; inconclusive means small, poorly fitted or top-dose-only effect, or another doubt; inactive means no such curve, though single readings can be large; an effect the other way counts as inactive or inconclusive.

SMILES | UbGFP stabilizer | p53ts 39C kill | Peg3 imprint | GFP derepression | HBB splicing | p53ts 32C tox
COc1ccc(NC(=O)C2=C(C)Nc3nc(CCCO)nn3C2c2ccc(O)cc2)cc1 (stereo unspecified) | - | 0 | 0[10.9 µM] | - | - | 0
Cc1ccc(Nc2nnc(SCC(=O)Nc3ncc(C(F)(F)F)cc3Cl)s2)cc1 | - | 0 | - | - | - | -
CC(=O)Nc1ccc(C)cc1-c1nc2ccccc2n(CC(=O)Nc2cc(Cl)ccc2C)c1=O | - | 0 | 0[10.9 µM] | - | - | 0
COc1ccc(C(=O)Nc2ccc(C)cn2)c(OC)c1 | 0 | 0.63µM | 0 | 0 | 0 | 0.5µM
Cc1ccc(NC(=O)c2c(C)cc(C)nc2SCC(=O)Nc2ccc(Br)cc2)cc1 | - | 0 | ? | - | - | ?
Cc1ccc(CNC(=O)c2ccc(NC(=O)c3nsc4ccccc34)cc2)cc1 | - | 0 | 0[10.9 µM] | - | - | 0
Cc1ccc(C)c(CN2C(=O)C(=O)c3ccccc32)c1 | - | 0 | 0[10.9 µM] | - | - | 0
Cc1ccc(-c2cc3c(nn2)-c2ccccc2C3=O)cc1 | 0[9.17 µM] | 0.4µM | 0 | 0 | 0[0.0738 µM] | 0.5µM
CCc1cccc(-n2nnc(-c3nsc(NC(=O)c4cccs4)n3)c2C)c1 | - | 10µM | 0[10.9 µM] | - | - | 0
O=c1c(-c2ccc(F)cc2)nc2cnc(N3CCNCC3)nc2n1-c1ccccc1 | 0 | ? | 0 | 0[9.22 µM] | 0 | 13µM
Cc1ccc2nc(-c3cccc(NC(=O)c4ccc5c(c4)OCCO5)c3)oc2c1 | 0 | ? | 0 | 0 | - | ?
Oc1ccc(CN2CCN(Cc3ccccc3)CC2)c2cccnc12 | 0 | 0 | 0 | ? | - | ?
Oc1ccc(NCc2ccc(OCc3ccccc3Cl)cc2)cc1 | - | 10µM | 0[10.9 µM] | - | - | ?
CN1/C(=C\C(=O)c2cccs2)Sc2ccccc21 | 0 | 10µM | 0 | 0 | 0 | 10µM
Cc1cc(N2CCN(C)CC2)nc2ccc(NC(=O)c3ccc(C(C)(C)C)cc3)cc12 | - | 20µM | 0[10.9 µM] | - | - | 16µM
Cc1ccc(CNC(=O)c2ccc(Cn3c(SCc4ccc(F)cc4)nc4cccnc43)cc2)o1 | - | 20µM | 0[10.9 µM] | - | - | ?
CCC(C)c1ccc(OCC(=O)Nc2ccc(-c3nc4ncccc4o3)cc2)cc1 (stereo unspecified) | - | 10µM | 0[10.9 µM] | - | - | ?
Cc1ccc(-n2c(SCC(=O)Nc3cc(C)on3)nc3c(c2=O)SC(C)C3)cc1 (stereo unspecified) | 0 | ? | 0 | - | 0 | 10µM
Cc1ccc(NC(=O)c2ccc3c(=O)n4nc(Nc5ccccc5C)sc4nc3c2)cc1C | - | 0 | 0[10.9 µM] | - | - | 13µM
CC(C)Cn1c(-c2ccccc2Cl)nc2ccccc21 | - | 0 | 0[10.9 µM] | - | - | 0
COc1ccc(-n2nc3cc(C)c(N)c(Br)c3n2)cc1 | 0 | 12.6µM | 0 | 0 | 0 | 12.6µM
O=C(Nc1cccc(-c2nnc(-c3ccccc3)o2)c1)c1ccc(Br)o1 | 0 | 25µM | 0 | 0 | 0 | ?
Cc1cc(C)c(OCC(=O)Nc2cccc(-c3nc4ncccc4o3)c2)c(Br)c1 | - | 0 | 0[10.9 µM] | - | - | 0
CC(C)c1ccc(C2c3c(-c4ccccc4O)n[nH]c3C(=O)N2Cc2ccncc2)cc1 (stereo unspecified) | - | 0 | 0[10.9 µM] | - | - | 0
CCN1C(=O)c2ccccc2S(=O)(=O)c2ccc(C(=O)NCc3ccc(F)cc3)cc21 | - | 0 | 0[10.9 µM] | - | - | 0
SMILES | UbGFP stabilizer | p53ts 39C kill | Peg3 imprint | GFP derepression | HBB splicing | p53ts 32C tox
CSc1ccc(/C=C/c2nc3ccccc3n2S(=O)(=O)c2ccc(F)c(C)c2)cc1 | - | 4µM | 0[10.9 µM] | - | - | 7.9µM
O=C(Nc1ccc(C(=O)N2CCCCC2)cc1)c1nsc2ccccc12 | - | 3.2µM | 0[10.9 µM] | - | - | 3.2µM
CCc1ccc(NC(=O)CN2C(=O)C(c3ccc(Cl)cc3)=NC23CCCCC3)cc1 | - | 0 | 0[10.9 µM] | - | - | 0
CCOc1ccc(NC(=O)c2ccccc2OC)cc1 | 0 | 4µM | 0 | 0 | 0 | 13µM
Nc1ccc(O)c(-c2nc3ccccc3s2)c1 | 0 | 0 | 0 | 0 | 0 | 0
COc1ccc(C(=O)Nc2nnc(C)s2)cc1 | - | 13µM | 0[10.9 µM] | - | - | 13µM
COc1ccccc1C(=O)Nc1ccccn1 | 0 | 10µM | 0 | 0 | 0 | 10µM
